Compound activity (PubChem)
ASM inhibitor = inhibitors of human secretory acid sphingomyelinase; P17405; placental ASM, HMU-PC fluorogenic substrate, 60 min; Potency, µM (highest dose often 57.5 µM), for inactives: top-dose activity change, negative = inhibition, usual class: inhibitors; 0.006% of 340,000 active; AID 504937; note: potency is the fitted concentration of half-maximal effect
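HMU-PC0 cleavage (9 uM final) by human placental ASM, 60 min at 37 °C following 10 min compound exposure at RT; stopped at pH 10, fluorescence Ex 386/Em 447 nm.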
Integrin act MD = integrin-mediated muscular dystrophy alleviation activation. alpha7betagal myoblasts, beta-gal FDG fluorescence, 48 h. Potency, µM (doses to about 38.3 µM), for the others: at the top dose activation, most hits filed as activators. 0.064% of 350,000 active;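 note: potency is the fitted concentration of half-maximal effect; 100% = response of the positive control SU9516; nearly all actives have a fitted effect of over 60% in size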
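alpha7betagal+/- myoblasts (passage 13, 250/well) treated 48 h at 37C with compounds at 1:260 dilution of DMSO stock. Lysed, then beta-galactosidase activity read as FDG fluorescence (ex 480/em 540) after 30 min, with pre-read for autofluorescence.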
RXFP1 agonist = agonists of human relaxin receptor RXFP1. HEK293T-RXFP1 cAMP TR-FRET, 30 min; response scale: percent of porcine relaxin response, buffer zero. Potency, µM (doses to about 57.5 µM), for the others: top-dose activation, hits mostly activators. 0.3% of 370,000 active; note: potency is the fitted concentration of half-maximal effect; % is set by controls: 0 for no effect and ±100 for the full control effect; nearly all actives have a fitted effect of over 60% in size
Target sequence (Q9HBX9 whole entry, looked up): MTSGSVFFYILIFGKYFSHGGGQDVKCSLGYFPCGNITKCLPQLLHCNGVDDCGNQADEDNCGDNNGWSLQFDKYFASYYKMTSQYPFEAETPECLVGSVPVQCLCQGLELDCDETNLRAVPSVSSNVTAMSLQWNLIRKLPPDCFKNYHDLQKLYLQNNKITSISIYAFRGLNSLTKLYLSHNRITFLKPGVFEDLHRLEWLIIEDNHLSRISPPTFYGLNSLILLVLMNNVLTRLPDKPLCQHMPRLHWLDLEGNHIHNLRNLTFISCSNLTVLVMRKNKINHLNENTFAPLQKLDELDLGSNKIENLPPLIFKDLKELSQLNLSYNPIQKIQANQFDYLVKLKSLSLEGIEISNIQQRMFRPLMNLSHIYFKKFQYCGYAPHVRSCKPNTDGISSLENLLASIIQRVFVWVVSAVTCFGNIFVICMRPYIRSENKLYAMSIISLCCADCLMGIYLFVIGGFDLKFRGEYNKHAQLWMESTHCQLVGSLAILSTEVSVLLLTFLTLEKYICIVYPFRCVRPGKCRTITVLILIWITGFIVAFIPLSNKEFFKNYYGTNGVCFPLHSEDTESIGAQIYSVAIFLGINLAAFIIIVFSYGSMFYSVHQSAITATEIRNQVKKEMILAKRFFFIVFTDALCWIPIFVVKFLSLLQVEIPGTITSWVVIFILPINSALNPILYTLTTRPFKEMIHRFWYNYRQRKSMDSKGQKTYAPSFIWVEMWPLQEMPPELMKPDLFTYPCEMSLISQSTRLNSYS
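Agonist response is measured as cAMP accumulation in an RXFP1-transfected HEK293T line under PDE4 inhibition. Values are scaled between buffer-only and 29 nM porcine relaxin, and EC50s come from standard Hill equation fits.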
gsp antagonist = gsp mutant antagonism. gsp-mutant cells, cAMP HTRF, 30 min. Potency, µM (top dose mostly 76.9 µM), inactives show at the highest dose activity change, negative = inhibition, usual class: inhibitors. 0.4% of 340,000 active; calls by dose curve; cell line not stated here;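 note: intracellular cAMP measured with PDE inhibitor Ro 20-1724 present during compound exposure; potency is the fitted concentration of half-maximal effect; % is set by controls: 0 for no effect and ±100 for the full control effect; nearly all actives have a fitted effect of over 65% in size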
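Measurement of cellular cAMP by homogeneous time-resolved fluorescence following a 30 min compound exposure at 37C. The PDE inhibitor […] was present throughout; the assay buffer was DPBS with 0.05% BSA and 0.005% Tween 20.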
RXFP1 antag = RXFP1 (human) relaxin receptor antagonism; AID 1259400; HEK293-RXFP1, relaxin-stimulated cAMP HTRF, 30 min; hits give low values; 0.59% of 350,000 active; activity change, negative = inhibition, % at 57.5 µM; Q9HBX9;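 active = activity change of -60% or lower, but not beyond a set lower limit; inconclusive = change between -60% and -40%, or beyond the set limit; inactive = change above -40%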; note: % is set by controls: 0 for no effect and ±100 for the full control effect
gsp agonist = activates gsp, the McCune-Albright syndrome mutation. gsp mutant cells, cAMP HTRF, 30 min. 0.13% of 340,000 active. Potency, µM (top dose mostly 76.9 µM), without a hit: at the top dose activation (cAMP increase), usual class: activators; active = well fitted activation curve with a large enough effect; inconclusive = small, poorly fitted or top-dose-only effect, or another doubt; inactive = no such curve, though single readings can be large or run the other way; cell line not stated here;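 note: phosphodiesterase inhibitor Ro 20-1724 added with compounds to block cAMP breakdown; potency is the fitted concentration of half-maximal effect; nearly all actives have a fitted effect of over 60% in size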
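Cells stably selected in G418 were plated at 2000/well, grown 16-24 hr, then given compounds in DMSO with the PDE inhibitor […] (300 uM solution added) for 30 min at 37C; cAMP was read by HTRF.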
* marks the source's active call; other numbers are inactive results; u = inconclusive; x = no result shown; [ ] = remark or other dose. In the library only some 1.1% were active in any assay of this set; here they are far more common. Unless noted, calls come from the whole dose curve; as a rule, active = well fitted curve in the direction sought with a large enough effect; inconclusive = small, poorly fitted or top-dose-only effect, or another doubt; inactive = no such curve, though single readings can be large; an effect the other way counts as inactive or inconclusive.

SMILES	ASM inhibitor	Integrin act MD	RXFP1 agonist	gsp antagonist	RXFP1 antag	gsp agonist
COc1cccc(CN2CC(C(=O)NCc3cccc(Cl)c3)CCC2=O)c1 (centres undefined)	3%	3%	0%	17%	-2	u
COC(=O)C(Cc1ccccc1)NC(=O)c1ccc(C)cc1 (centres undefined)	0%	1%	3%	u	2	-23%
Cn1c(=O)c2c(nc(SCCN3CCOCC3)n2C)n(C)c1=O	4%	-17%	u	3%	4	8.9µM*
CCCCN(CCCC)c1nc(-c2ccccc2)nc2ccccc12	x	x	-1%	x	-1	x
COc1ccc2nnc(-c3ccccc3)n2n1	3%	-1%	15%	16%	6	16µM*
Cc1ccc(S(=O)(=O)CC(O)COc2ccccc2C#N)cc1 (centres undefined)	-3%	-23%	4%	-4%	2	1%
Cc1cc(C)n(C(=O)CNC(=O)Cc2ccccc2)n1	1%	22%	1%	5%	-19	-13%
CC(C)=CCc1cc(-c2oc3cc(O)cc(O)c3c(=O)c2O)ccc1O	-2%	0%	x	2%	x	x
O=C(CN1CCN(C(=O)c2ccc(-c3nc4ccccc4s3)o2)CC1)Nc1ccc(F)cc1	-3%	-31%	0%	45µM*	-17	-51%
CCN(CC)c1ccc(C(=O)O)cc1	-3%	16%	-1%	2%	7	-37%
CCSc1nnc(SCC(=O)NC2CCCCC2)s1	7%	-44%	-2%	13%	4	u
COCCCNC(=S)N1CCN(c2nc(-c3ccc(Cl)cc3)cs2)CC1	x	-19%	x	x	2	u
Cc1ccc(Cn2c(=O)c3ccccc3n3c(-c4ccccc4)nnc23)cc1	x	x	1%	x	-3	x
Cc1ccc(-c2csc(NC(=O)c3c(C)noc3C)n2)cc1	-12%	-44%	0%	u	-2	-39%
CCS(=O)(=O)Nc1ccc(C2=NN(C(=O)c3ccco3)C(c3cccs3)C2)cc1 (centres undefined)	-3%	-33%	2%	u	-17	3%[15.4 µM]
CCOC(=O)C1=C(N)Oc2ccc3ccccc3c2C1c1cccnc1 (centres undefined)	-4%	-28%	1%	32µM*	-14	14%
COc1cccc2sc(N(Cc3cccnc3)C(=O)Cc3ccccc3)nc12	x	x	-1%	x	-10	x
COc1ccc2c(c1)oc(=O)c1ccccc12	7%	-14%	-2%	0%	2	-47%
COCCN(CCOC)c1nc(-c2ccc(C)cc2)nc2ccccc12	8%	13%	3%	28µM*	u	-16%
CCCC(C(=O)O)n1c(O)c(C=C2N=c3ccccc3=N2)sc1=S (centres undefined)	-1%	u	-14%	-11%	-61*	-40%
Cn1nc(C(F)(F)F)c(-c2ccc(Br)cc2)c1NC(=O)Nc1ccc(F)cc1F	0%	-1%	5%	-20%	-61*	7%[15.4 µM]
CC(=O)Nc1ccc(S(=O)(=O)Nc2cccc(-n3cnnn3)c2)cc1	1%	-23%	6%	8%	13	7.9µM*
NS(=O)(=O)c1cccc(NC(=O)c2cc(=O)c3ccccc3o2)c1	2%	u	1%	1%	-4	u
COCCn1c(CN2CCN(C(=O)c3ccco3)CC2)nc2c1c(=O)n(C)c(=O)n2C	2%	9%	29%	-5%	20	18µM*
Cc1ccc(C(=O)Nc2nc(-c3ccco3)c(-c3ccco3)s2)o1	17%	-13%	-3%	u	-81*	7%
SMILES	ASM inhibitor	Integrin act MD	RXFP1 agonist	gsp antagonist	RXFP1 antag	gsp agonist
C#Cc1cccc(NC(=O)c2ccc3c(c2)C(=O)N(Cc2cccnc2)C3=O)c1	-9%	41%	-1%	40µM*	-88*	33%[15.4 µM]
CCC(=O)N1N=C(c2ccc(Cl)cc2)CC1c1ccco1 (centres undefined)	-1%	13%	0%	-12%	-64*	5%[15.4 µM]
O=S(=O)(NCC(c1cccs1)S(=O)(=O)c1ccccc1)c1ccccc1 (centres undefined)	x	x	-2%	x	5	x
CC1CCN(C(=O)c2cc3c(ccc4ccccc43)o2)CC1	-2%	u	1%	-11%	-60*	13%
CC[N+](CC)(CC)CCOC(=O)C(C1CCCC1)C1CCCC1	x	x	x	x	-11	x
O=C1/C(=C/c2cccs2)SC(=S)N1N1CCOCC1	-18%	-49%	0%	-5%	-96*	3%
COc1ccc(C(=O)NCC(=O)N=Nc2c(O)n(C)c3ccccc23)cc1OC	-4%	30%	2%	-2%	-5	-5%
Cc1ccc(S(=O)(=O)N2CCCc3cc(NS(=O)(=O)c4ccc(F)c(C)c4)ccc32)cc1	x	x	2%	x	-1	x
Cc1cc2nc(-c3ccc(SCc4ccc(C(=O)O)cc4)nc3)[nH]c2cc1C	12%	14%	4%	-7%	-98*	-18%[15.4 µM]
CC(C)n1c(SCC(=O)N2CCN(C(=O)c3ccco3)CC2)nc2c1c(=O)n(C)c(=O)n2C	1%	-12%	14µM*	11%	17	82%[15.4 µM]
C=CCn1c(=O)c2c(nc3n2CC(C)CN3CCc2ccccc2)n(C)c1=O (centres undefined)	-3%	-35%	2%	-13%	4	7%
O=C(Nc1cccc(Cl)c1)Nc1cccc(Cl)c1	-8%	-6%	1%	35µM*	-21	16%
COc1cc(/C=C(\C#N)C(=O)Nc2ccc(C(=O)O)cc2)ccc1OC(=O)c1cccc(F)c1	0%	6%	0%	-31%	-83*	26%
COc1ccccc1NS(=O)(=O)c1cccc(C(=O)NCC2(N3CCCCC3)CCCCC2)c1	x	-31%	x	-6%	-16	-1%
Cc1cc(C)nc(SCC(=O)NC2CCCCC2C)n1 (centres undefined)	5%	8%	0%	-1%	-61*	1%[15.4 µM]
O=C(Nc1ccc2nc(SCC(=O)N3CCOCC3)sc2c1)c1cccc(F)c1	x	x	0%	x	-86*	x
Cn1c(=O)c2c(ncn2CC(=O)NC2CCCCC2)n(C)c1=O	-2%	-17%	16µM*	14%	4	13µM*
CC(C)=NNc1nc2c(c(=O)[nH]c(=O)n2C)n1CCc1ccccc1	3%	3%	0%	-8%	-70*	10%
CCOC(=O)COc1ccc2ccccc2c1/C=C/[N+](=O)[O-]	-1%	-1%	2%	8%	u	0%
CCOC(=O)c1c(-c2ccccc2Cl)csc1NC(=O)CSc1nc(C)cc(=O)[nH]1	-10%	-11%	1%	u	-80*	-33%
CC[C@H](C)[C@H](N)C(=O)O	x	x	x	x	-5	x
N#Cc1cc(NC(=O)C(=O)O)c(Cl)c(NC(=O)C(=O)O)c1	x	x	x	x	9	x
CCCC(=O)OCCNc1cc(Sc2nccn2C)c2nonc2c1[N+](=O)[O-]	-3%	-46%	10%	-19%	-81*	-10%
